# Experimental data reported in PubChem BioAssay (EPA / NIEHS).
# Inconclusive results are not listed. Calls of active or inactive are those of the source. The calls were made as follows: active = hit-call score of the fitted dose curve at least 0.9, where 1 is the maximum; inconclusive = response in the unintended direction; inactive = score below 0.9.
# How the values were obtained:
# [1] = ACEA_AR_antagonist_AUC_viability: ACEA Biosciences xCELLigence Real-Time Cell Analysis on Androgen Receptor Antagonism for Viability (AID 2283776);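 also: 22Rv1 human prostate cancer cells growing on impedance electrode plates; area under impedance growth curve at 80 h after dosing as viability; hits lower the growth signal relative to DMSO meaning cytotoxicity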
# Outline: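 22Rv1 prostate cells, continuous dosing up to 100 uM final (0.5% DMSO max), duplicate plates. Growth measured by impedance; AUC at 80 h, loss of signal vs DMSO.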
# AR (gene 367) = AR (gene 367) (UniProt P10275); experiment: ACEA_AR_agonist_80hr: ACEA Biosciences xCELLigence Real-Time Cell Analysis on Androgen Receptor Agonism for Proliferation (AID 2283783);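 also: hits increase impedance growth signal above DMSO baseline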
# Outline: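 22Rv1 human prostate cancer cells were seeded after preconditioning in assay medium and monitored overnight, then dosed in an eight-point 1:4 dilution series from 100 uM (≤0.5% DMSO). Impedance-based growth was read at 80 h, gain-of-signal versus DMSO.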
# [2] = STM_H9_NormalizedViability: Cytotoxicity Assessment at 120 hours in the Stemina devTOX quickPredict H9 human embryonic stem cell (hESC)-based Assay (AID 2283784)
# Outline: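 Chemicals are tested blinded on H9 human embryonic stem cells in the pluripotent state, with medium exchanged daily. After background correction, fluorescence from CellTiter-Fluor is scaled against 0.1% DMSO wells, and decreases are scored.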
# Sequence of AR (gene 367) (P10275 whole entry, looked up): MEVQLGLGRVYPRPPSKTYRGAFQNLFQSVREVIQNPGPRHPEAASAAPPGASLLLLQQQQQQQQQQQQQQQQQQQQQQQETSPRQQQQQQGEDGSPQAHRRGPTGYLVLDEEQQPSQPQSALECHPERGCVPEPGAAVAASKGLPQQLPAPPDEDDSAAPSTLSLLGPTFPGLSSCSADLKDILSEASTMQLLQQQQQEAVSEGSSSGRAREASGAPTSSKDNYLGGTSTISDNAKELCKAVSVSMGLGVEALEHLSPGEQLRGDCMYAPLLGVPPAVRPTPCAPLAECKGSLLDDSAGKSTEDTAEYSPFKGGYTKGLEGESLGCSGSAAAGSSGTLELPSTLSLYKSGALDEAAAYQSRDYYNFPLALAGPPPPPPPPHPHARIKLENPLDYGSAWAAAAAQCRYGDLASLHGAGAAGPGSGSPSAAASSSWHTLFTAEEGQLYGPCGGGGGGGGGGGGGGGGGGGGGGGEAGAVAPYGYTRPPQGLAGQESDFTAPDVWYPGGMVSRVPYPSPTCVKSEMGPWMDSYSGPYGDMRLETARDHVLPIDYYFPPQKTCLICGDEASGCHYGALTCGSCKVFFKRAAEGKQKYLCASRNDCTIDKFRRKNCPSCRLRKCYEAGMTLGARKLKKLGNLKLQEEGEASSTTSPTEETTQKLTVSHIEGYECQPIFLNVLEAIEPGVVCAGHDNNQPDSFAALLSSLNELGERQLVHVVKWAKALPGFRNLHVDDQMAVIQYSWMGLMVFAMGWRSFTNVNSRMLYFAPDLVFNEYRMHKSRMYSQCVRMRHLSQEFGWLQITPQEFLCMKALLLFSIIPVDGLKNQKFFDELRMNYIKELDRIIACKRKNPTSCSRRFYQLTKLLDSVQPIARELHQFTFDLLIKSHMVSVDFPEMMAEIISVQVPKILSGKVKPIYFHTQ
smiles,measurement,setting,value
OCCOCCOCCO,outcome,[1],inactive
same,outcome,AR (gene 367),inactive
COc1cc2c(c(OC)c1OC)-c1ccc(OC)c(=O)cc1[C@@H](NC(C)=O)CC2,AC50,[1],0.00231 µM (active)
same,outcome,AR (gene 367),inactive
same,AC50,[2],0.0165 µM (active)
CCCCCCOC(=O)CC(CC(=O)OCCCCCC)(OC(=O)CCC)C(=O)OCCCCCC,outcome,[1],inactive
same,outcome,AR (gene 367),inactive
Nc1ccn([C@@H]2O[C@H](CO)[C@@H](O)[C@@H]2O)c(=O)n1,AC50,[1],0.88 µM (active)
same,AC50,[2],0.27 µM (active)
NNC(=O)c1ccncc1,outcome,[1],inactive
CCOc1ccc2[nH]cc(C(=O)NCc3ccccc3)c(=O)c2n1,AC50,[1],35.9 µM (active)
O=c1[nH]cnc2c1ncn2[C@H]1CC[C@@H](CO)O1,outcome,[1],inactive
same,outcome,[2],inactive
CCCCCCCCCC,outcome,[2],inactive
O=C(O)c1ccc2c(c1)nc(C(=O)NC1CCN(C3CC3)CC1)n2Cc1cc(-c2ccc(Cl)s2)on1,AC50,[1],15.8 µM (active)
OC(CCl)CCl,outcome,[1],inactive
Cc1nc(-c2ccccn2)ncc1C(=O)Nn1cc(C)c2cc(F)ccc21,AC50,AR (gene 367),0.000427 µM (active)
same,outcome,[2],inactive
COc1cc(C(C)C)c2c(c1)S(=O)(=O)N(COc1cc(=O)n3cccc(OCCN4CCCCC4)c3n1)C2=O,AC50,[1],16.8 µM (active)
same,outcome,AR (gene 367),inactive
CCCC(CCC)C(=O)O,AC50,[1],50 µM (active)
same,AC50,[2],340 µM (active)
O=C(NO)C1(NS(=O)(=O)c2ccc(Oc3ccc(F)cc3)cc2)CCOCC1,AC50,[1],50 µM (active)
O=S1(=O)CCCO1,outcome,[1],inactive
same,outcome,[2],inactive
COS(C)(=O)=O,outcome,[1],inactive
same,AC50,[2],70.5 µM (active)
CCCc1ccccc1,outcome,[1],inactive
CCCCCCCCN(C)C,outcome,[1],inactive
